This passage reports AC50 and outcome results from PubChem BioAssay (EPA / NIEHS).

Conditions in all cases: mRNA level, 48 h; actives raise or lower the signal
Read-out in assay [1]: Cytochrome P450 2C19 (Homo sapiens) (UniProt P33261)
As to the kind of experiment: LTEA_HepaRG_CYP2C19: Life Technologies and Expression Analysis (LTEA) Assay for CYP2C19 using HepaRG (AID 2283482). The gist of the method: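 Human HepaRG liver cells received test chemicals for 48 h (highest 100 uM, half-log dilutions in 0.5% DMSO). CYP2C19 mRNA induction or loss is read by multiplexed qRT-PCR and fitted in both directions versus vehicle.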

Read-out in assay [2]: CYP2C8 (gene 1558)
The experiment in a line: LTEA_HepaRG_CYP2C8: Life Technologies and Expression Analysis (LTEA) Assay for CYP2C8 using HepaRG (AID 2283483). In outline: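 This is a transcriptional endpoint in HepaRG cultures: 48 h exposure, highest concentration 100 uM. CYP2C8 mRNA is quantified by TaqMan qRT-PCR.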

Read-out in assay [3]: CYP2C9 (gene 1559)
As to the kind of experiment: LTEA_HepaRG_CYP2C9: Life Technologies and Expression Analysis (LTEA) Assay for CYP2C9 using HepaRG (AID 2283484). The gist of the method: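 Eight-point concentration-response (highest 100 uM, half-log dilutions) in HepaRG cells for 48 h; CYP2C9 expression by qRT-PCR normalized to ACTB, GAPDH, POLR2A. Bidirectional fit, DMSO baseline.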

Read-out in assay [4]: CYP2E1 (gene 1571)
As to the kind of experiment: LTEA_HepaRG_CYP2E1: Life Technologies and Expression Analysis (LTEA) Assay for CYP2E1 using HepaRG (AID 2283485). The gist of the method: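 Assay uses 48 h exposure of HepaRG hepatic cells, eight concentrations to 100 uM. Expression of CYP2E1 is quantified by TaqMan qRT-PCR with ACTB, GAPDH and POLR2A normalization; curves fitted in both directions relative to vehicle.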

Read-out in assay [5]: CYP4A11 (gene 1579)
As to the kind of experiment: LTEA_HepaRG_CYP4A11: Life Technologies and Expression Analysis (LTEA) Assay for CYP4A11 using HepaRG (AID 2283486). The gist of the method: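 Readout is CYP4A11 mRNA induction or suppression (qRT-PCR, ACTB/GAPDH/POLR2A normalization) in human HepaRG cells after 48 h chemical treatment, concentrations to 100 uM in 0.5% DMSO, fitted bidirectionally against vehicle.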

Read-out in assay [6]: Cytochrome P450 3A4 (Homo sapiens) (UniProt P08684)
The experiment in a line: LTEA_HepaRG_CYP3A4: Life Technologies and Expression Analysis (LTEA) Assay for CYP3A4 using HepaRG (AID 2283487). The gist of the method:
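In a human hepatic line (HepaRG), duplicate wells were treated 48 h with up to 100 uM chemical in half-log dilutions. Endpoint: CYP3A4 mRNA induction or loss relative to 0.5% DMSO vehicle, by qRT-PCR.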

Read-out in assay [7]: DNA damage-inducible transcript 3 (DDIT3), DDIT3 (gene 1649)
As to the kind of experiment: LTEA_HepaRG_DDIT3: Life Technologies and Expression Analysis (LTEA) Assay for DNA damage-inducible transcript 3 (DDIT3) using HepaRG (AID 2283488). The gist of the method:
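Eight-point concentration-response (100 uM highest, half-log dilutions) in HepaRG, 48 h, duplicate wells. Endpoint: qRT-PCR mRNA, normalized (ACTB, GAPDH, POLR2A), bidirectional fitting with DMSO as baseline.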

Read-out in assay [8]: Pro-epidermal growth factor (Homo sapiens) (UniProt P01133)
The experiment in a line: LTEA_HepaRG_EGF: Life Technologies and Expression Analysis (LTEA) Assay for Epidermal growth factor (EGF) using HepaRG (AID 2283489). In outline: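 EGF expression changes in human HepaRG cells are scored by bidirectional fitting relative to 0.5% DMSO controls. Chemicals are tested at eight half-log concentrations up to 100 uM for 48 h in serum-free induction medium.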

Read-out in assay [9]: Ezrin (EZR), EZR (gene 7430)
The experiment in a line: LTEA_HepaRG_EZR: Life Technologies and Expression Analysis (LTEA) Assay for Ezrin (EZR) using HepaRG (AID 2283491). The gist of the method: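 Gain or loss of EZR mRNA is scored relative to 0.5% DMSO in human HepaRG cultures treated 48 h with test chemicals in duplicate, eight half-log concentrations from 100 uM.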

Read-out in assay [10]: Early growth response protein 1 (EGR1) transcription factor, EGR1 (gene 1958)
As to the kind of experiment: LTEA_HepaRG_EGR1: Life Technologies and Expression Analysis (LTEA) Assay for Early growth response protein 1 (EGR1) transcription factor using HepaRG (AID 2283490). The gist of the method: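 EGR1 expression change in human HepaRG after 48 h chemical exposure, assessed by housekeeping-normalized qRT-PCR; concentration-response up to 100 uM, fitted in both directions against DMSO controls.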

Each structure is given as a SMILES string. “And” between values parts separate entries of the source, which are not always exact repeats. Equal values may be shown once. A structure can be active in one record and inactive in another. The source made the active and inactive calls. Rule for the calls: active = hit-call score of the fitted dose curve at least 0.9, where 1 is the maximum; inactive = score below 0.9.

Chain of Cytochrome P450 2C19 (Homo sapiens) (P33261 whole entry, looked up): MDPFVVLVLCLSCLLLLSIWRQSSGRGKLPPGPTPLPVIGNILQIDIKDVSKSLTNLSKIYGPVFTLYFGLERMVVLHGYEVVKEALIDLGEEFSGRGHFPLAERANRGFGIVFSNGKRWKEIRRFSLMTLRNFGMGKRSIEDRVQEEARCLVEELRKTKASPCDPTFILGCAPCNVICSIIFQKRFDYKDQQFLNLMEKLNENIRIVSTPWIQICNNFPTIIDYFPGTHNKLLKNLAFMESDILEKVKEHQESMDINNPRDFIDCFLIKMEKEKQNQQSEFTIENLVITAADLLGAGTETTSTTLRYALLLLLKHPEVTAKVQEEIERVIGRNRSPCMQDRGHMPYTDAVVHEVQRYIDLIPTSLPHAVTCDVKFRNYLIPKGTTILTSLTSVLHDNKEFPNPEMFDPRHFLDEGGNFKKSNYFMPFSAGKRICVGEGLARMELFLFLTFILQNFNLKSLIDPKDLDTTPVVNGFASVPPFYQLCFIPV
Chain of Cytochrome P450 3A4 (Homo sapiens) (P08684 whole entry, looked up): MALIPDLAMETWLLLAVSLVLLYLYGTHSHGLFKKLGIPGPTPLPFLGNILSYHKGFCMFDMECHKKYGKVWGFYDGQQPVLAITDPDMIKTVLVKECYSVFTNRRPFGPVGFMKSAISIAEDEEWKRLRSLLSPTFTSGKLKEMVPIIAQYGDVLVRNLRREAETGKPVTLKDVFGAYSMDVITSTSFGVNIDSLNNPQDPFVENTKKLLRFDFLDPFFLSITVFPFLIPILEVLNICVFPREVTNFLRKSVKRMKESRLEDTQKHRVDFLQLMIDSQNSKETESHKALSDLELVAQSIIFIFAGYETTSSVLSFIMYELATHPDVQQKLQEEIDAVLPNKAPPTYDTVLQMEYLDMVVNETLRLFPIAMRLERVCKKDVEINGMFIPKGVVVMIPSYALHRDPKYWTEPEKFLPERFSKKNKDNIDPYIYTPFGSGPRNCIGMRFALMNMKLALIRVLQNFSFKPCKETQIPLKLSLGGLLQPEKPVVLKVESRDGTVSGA

For `COc1nn(CSP(=S)(OC)OC)c(=O)s1`, the AC50 in assay [1] was 10.6 µM (active). The outcome in [2], in [3], in assay [4], in assay [5], in [6] and in assay [7] was inactive. The result in [8] and in [9] was inactive.

Consider `O=C(Nc1ccccc1)Nc1cnns1`, for which the AC50 is 89.1 µM (active) in assay [1]; 88.7 µM (active) in [2]; 84 µM (active) in assay [3]; 70.3 µM (active) in [4]; 72.9 µM (active) in [5]; 79.2 µM (active) in [7]. For the same molecule, the result in assay [6] and in [8] was inactive.

As to `CNC(=O)Oc1ccccc1OC(C)C`, the molecule was called inactive in [1], in assay [2], in [3], in assay [5], in assay [7] and in assay [8]. Moreover, the molecule was called inactive in assay [10] and in assay [9]. Also, the AC50 in assay [4] is 22.2 µM (active); in [6] it was 0.594 µM (active).

Turning to `CC1(c2ccc(Oc3ccccc3)cc2)OC(=O)N(Nc2ccccc2)C1=O` (stereo unspecified), the AC50 in assay [1] is 26.3 µM (active); in assay [2], 15.9 µM (active); in assay [3], 17.4 µM (active); in assay [4], 5.56 µM (active); in assay [5], 8.16 µM (active); in assay [6], 26.2 µM (active). Moreover, the AC50 in [7] is 8.41 µM (active); in [10] it was 82.1 µM (active); in assay [9], 4.5 µM (active). Moreover, in assay [8], the result was inactive.

As to `O=[N+]([O-])/N=C1\NCCN1Cc1ccc(Cl)nc1`, the AC50 is 34 µM (active) in [1]; 74.1 µM (active) in assay [2]; 38.1 µM (active) in [3]; 34.8 µM (active) in [4]; 30.2 µM (active) in assay [8]. The outcome in assay [5], in [6], in assay [7] and in assay [9] was inactive.

For the molecule `OCCOc1ccccc1`, the call in assay [1], in [2], in [3], in assay [4], in assay [5] and in [6] was inactive. The result in assay [7], in assay [8], in assay [10] and in assay [9] was inactive.

For the molecule `Oc1ccc(Cl)cc1Cc1ccccc1`, the AC50 in [1] is 83.7 µM (active) and 50.5 µM (active); in assay [3], 79.2 µM (active); in [4] it was 50.5 µM (active); in assay [5] it was 81.7 µM (active) and 81.2 µM (active). Further, the result in assay [1], in assay [2], in [3], in assay [4], in assay [5] and in assay [6] was inactive. In addition, the call in [7], in assay [8] and in [9] was inactive.

With `CNC(=O)Oc1cccc(N=CN(C)C)c1`, the outcome in assay [1], in assay [2], in assay [3], in assay [4], in assay [5] and in assay [6] was inactive. Moreover, the molecule was called inactive in assay [7], in assay [8] and in assay [9].

Consider `CC1(C)C(C=C(Cl)Cl)C1C(=O)OC(C#N)c1ccc(F)c(Oc2ccccc2)c1` (stereo unspecified), for which the AC50 was 20.7 µM (active) in assay [1]; 17.1 µM (active) in assay [2]; 14 µM (active) in [3]; 55.3 µM (active) in assay [4]; 10.9 µM (active) in assay [6]; 61.4 µM (active) in [8]. The outcome in assay [5], in assay [7] and in assay [9] was inactive.

In the case of `CCc1ccc(C(=O)NN(C(=O)c2cc(C)cc(C)c2)C(C)(C)C)cc1`, the AC50 in [1] was 2.71 µM (active); in assay [2] it was 12.1 µM (active); in assay [4] it was 42.4 µM (active); in assay [5], 77.2 µM (active); in assay [6], 3.75 µM (active). Also, the molecule was classed as inactive in assay [3], in [7], in assay [8] and in [9].

As to `CCCN(CCOc1c(Cl)cc(Cl)cc1Cl)C(=O)n1ccnc1`, the AC50 was 36.8 µM (active) in assay [1]; 28.4 µM (active) in assay [2]; 31.9 µM (active) in [3]; 14.6 µM (active) in assay [4]; 18.2 µM (active) in assay [5]; 36.2 µM (active) in assay [6]. Besides, the AC50 in [7] was 24 µM (active); in assay [8], 12.1 µM (active); in assay [10], 27.9 µM (active); in assay [9], 31.1 µM (active).

Broadly, the AC50 is the midpoint of the concentration-response curve, whichever way the signal moves.
